# Reference: the supplement of paper PMC4166925
# ± gives the standard deviation of the averaged measurements. In all, about 33,000 sequences were measured (“E-score (dimensionless, -0.5 to 0.5)”: median about -0.046, highest 2% from about 0.36 on). The full list was thinned out, with the highest values kept by preference.
# System: T1, SpTbr T-box DNA-binding domain (GST fusion)
# T1 sequence: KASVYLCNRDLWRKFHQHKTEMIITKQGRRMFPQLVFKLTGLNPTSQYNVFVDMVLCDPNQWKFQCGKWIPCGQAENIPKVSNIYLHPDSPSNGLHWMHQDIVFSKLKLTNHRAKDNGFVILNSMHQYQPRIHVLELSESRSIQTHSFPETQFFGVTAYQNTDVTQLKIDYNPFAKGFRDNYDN
# Test: PBM E-score of 8-mer (E-score (dimensionless, -0.5 to 0.5)); Tbr is Tbrain of the sea star Patiria miniata (Pm) or the sea urchin Strongylocentrotus purpuratus (Sp); higher = stronger binding preference
# Settings: the construct has about 5 more residues each side
# Method: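 Universal protein-binding microarray (Agilent AMADID 016060, 60-bp probes with a 35-bp variable region) incubated with 200 nM GST-fused Strongylocentrotus purpuratus Tbr T-box DNA-binding domain (residues 362-554) in PBS pH 7.5. Scored for every ungapped 8-mer (given with its reverse complement) as E-score (range -0.5 to 0.5; >0.45 counts as bound) and Z-score of median probe intensity. Two replicate arrays (datasets 1 and 2).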
# 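Note: protein at 200 nM in PBS on universal double-stranded arrays.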
row,Sequence,PBM E-score of 8-mer
1,AGCGAAGA,0.106 ± 0.019
2,AAGTGTAA,0.399 ± 0.018
3,CGTGTTGA,0.3014 ± 0.0019
4,ACCGAGGA,-0.0878 ± 0.039
5,GTTCACTA,-0.0482 ± 0.02
6,GATTTTCC,-0.00302 ± 0.027
7,TAACCAGA,-0.055 ± 0.015
8,CGTGTCGC,0.254 ± 0.045
9,CTGTCAGA,0.207 ± 0.025
10,AACAACGT,0.00981 ± 0.00099
11,GTTGACGA,0.279 ± 0.0033
12,ACCATAGC,0.0118 ± 0.017
13,TTGTCAAA,0.0897 ± 0.09
14,ACACCCGA,0.41 ± 0.0072
15,AGTCTACG,-0.209 ± 0.008
16,AGATTTCA,-0.0179 ± 0.064
17,CCGCGAAC,0.338 ± 0.0083
18,ACACTTAA,0.336 ± 0.027
19,CAAGGTGC,0.421 ± 0.0087
20,GAGTGCCA,0.20475 ± 0.00018
21,GGCACCCC,0.22 ± 0.003
22,AATGGGAA,-0.188 ± 0.032
23,ACGCGAGA,0.219 ± 0.016
24,AGTGACAC,0.435 ± 0.0092
25,CATTCGCG,0.389 ± 0.0059

row,Sequence,PBM E-score of 8-mer
1,CCAAATAA,-0.267 ± 0.079
2,ACGCTGAG,-0.115 ± 0.075
3,GGCGCGAA,0.463 ± 0.011
4,GCTGTTAA,0.162 ± 0.0053
5,AACTCTGA,-0.0644 ± 8.5e-05
6,ACGCCAAC,0.144 ± 0.021
7,GCTTCACA,0.347 ± 0.013
8,GGGCGAGA,0.222 ± 0.0041
9,CGGTGTTA,0.3373 ± 0.0021
10,TGTGTGAA,0.4829 ± 0.004
11,CACCCCTA,0.212 ± 0.022
12,CGACACCC,0.416 ± 0.028
13,ACACCACG,0.332 ± 0.018
14,GATATGCA,0.00558 ± 0.032
15,AGACGACT,-0.202 ± 0.093
16,GCGTCAAC,0.3857 ± 0.0035
17,GGGGTACC,-0.1738 ± 0.00025
18,ATGTTAAC,0.182 ± 0.097
19,CAGATCGA,-0.12 ± 0.014
20,CCTTGGAG,-0.1541 ± 0.00054
21,GCGGTGTA,-0.122 ± 0.012
22,ATTGACAG,0.102 ± 0.07
23,AACCTTAG,-0.144 ± 0.086
24,GATAACGC,0.288 ± 0.011
25,CACACCTA,0.4806 ± 0.0011

row,Sequence,PBM E-score of 8-mer
1,CTGTGAAG,0.296 ± 0.027
2,ACCACCTC,0.343 ± 0.046
3,AATCGCGC,0.332 ± 0.01
4,ACCACAAT,-0.0442 ± 0.058
5,ACCCCTCT,-0.063 ± 0.085
6,ACACTCAG,0.232 ± 0.042
7,AACCTGGC,0.0794 ± 0.017
8,AGGCGCGG,0.291 ± 0.017
9,CTTTCGCA,0.421 ± 0.015
10,GGGTGTTA,0.463 ± 0.0026
11,ACTGCGAG,0.17 ± 0.033
12,CCCGCACC,0.311 ± 0.036
13,ACCCTCGG,-0.124 ± 0.045
14,CTAACACC,0.464 ± 0.005
15,GGGCGTAA,0.131 ± 0.047
16,CAGTGACG,0.0986 ± 0.12
17,CTAGTTTC,-0.105 ± 0.053
18,GGGTGACC,-0.0352 ± 0.046
19,GTCACACA,0.409 ± 0.03
20,CTTTCAAA,-0.203 ± 0.0062
21,AAAGTGTG,0.441 ± 0.0064
22,AGTTCTGA,-0.131 ± 0.043
23,GGTGTTGA,0.4631 ± 0.0038
24,CACTGGCG,0.162 ± 0.084
25,AGAGTTCG,-0.121 ± 0.068

row,Sequence,PBM E-score of 8-mer
1,GTTTGACA,0.332 ± 0.036
2,CCGACACG,0.253 ± 0.034
3,GGTGCTAA,0.4658 ± 0.00059
4,AACACCTA,0.4609 ± 0.0024
5,TAAGAGCA,-0.252 ± 0.049
6,TACGACTA,-0.13 ± 0.016
7,GAGGACAC,0.155 ± 0.015
8,AACACTTC,0.407 ± 0.0093
9,ATGCTAAC,0.0372 ± 0.018
10,CAGGCCTC,-0.159 ± 0.029
11,AAGGCGTC,0.372 ± 0.035
12,GCCACCCA,0.0264 ± 0.086
13,CGTGTCAC,0.362 ± 0.034
14,TGCGCGAA,0.349 ± 0.036
15,ATTGTGAA,0.317 ± 0.067
16,ATCAAATA,-0.182 ± 0.015
17,GCACCTCA,0.343 ± 0.02
18,ATCTGCCG,-0.21 ± 0.071
19,GCCACTTA,0.244 ± 0.011
20,GCCGTGAC,0.199 ± 0.011
21,GCGTGTGA,0.399 ± 0.0074
22,CCTCACAC,0.4723 ± 0.0005
23,TACCTCTA,-0.164 ± 0.002
24,CCGACAAC,0.159 ± 0.048
25,CACCTAGG,0.392 ± 0.012

row,Sequence,PBM E-score of 8-mer
1,ATCGCACG,0.345 ± 0.027
2,ACTCCGGA,-0.0213 ± 0.013
3,CCGTGCCC,-0.244 ± 0.013
4,CTTTAAGC,-0.136 ± 0.004
5,ATAAGAGC,-0.19 ± 0.022
6,GTTCAATA,-0.174 ± 0.0066
7,AAGAGGTG,0.407 ± 0.0088
8,CACATTCA,0.21 ± 0.041
9,CCGTTAGG,0.0143 ± 0.029
10,ACGTATGC,0.0191 ± 0.0035
11,CGCTCGAC,-0.0351 ± 0.11
12,GCCACAGC,0.00288 ± 0.017
13,CACAGGTG,0.453 ± 0.005
14,ACGACAAC,0.2279 ± 0.0012
15,AAGTGTTG,0.422 ± 0.02
16,ACAAGAGG,-0.0502 ± 0.064
17,ATATAGTC,-0.0444 ± 0.027
18,GGCCACTA,-0.0216 ± 0.031
19,AAGTGTAC,0.00907 ± 0.056
20,AAGGGTGT,0.383 ± 0.015
21,TAGTGTCA,0.395 ± 0.032
22,AATCTGAT,-0.25 ± 0.015
23,GATGCGCA,0.014 ± 0.028
24,CGTGAGGA,0.178 ± 0.011
25,GAGACCTC,-0.305 ± 0.013

row,Sequence,PBM E-score of 8-mer
1,TCAGGCAA,-0.143 ± 0.02
2,CCCTTAGG,0.00499 ± 0.015
3,GTCGCGAA,0.372 ± 0.025
4,ACGTTAAC,0.255 ± 0.013
5,AGGAGGTC,-0.269 ± 0.036
6,ATCACCCG,0.12 ± 0.057
7,ATACCTAT,-0.0845 ± 0.068
8,ACTTCACA,0.357 ± 0.02
9,CGGTGTAA,0.216 ± 0.014
10,CACCTGCA,0.346 ± 0.0038
11,GCTGTGAC,0.161 ± 0.042
12,GGTGAAAA,0.126 ± 0.095
13,TACGACCA,-0.249 ± 0.12
14,TGCTAACA,0.369 ± 0.022
15,ACTGTGAC,0.237 ± 0.023
16,GGCGTTAA,0.387 ± 0.0042
17,ATCAGGTG,0.386 ± 0.015
18,AACGCCTG,0.292 ± 0.006
19,GCACCCGC,0.305 ± 0.035
20,ACTTGATA,0.108 ± 0.039
21,ATCGCGAA,0.367 ± 0.032
22,ATCCAGCC,-0.0901 ± 0.0022
23,GGATACAA,0.0747 ± 0.011
24,CCACACCG,0.226 ± 0.071
25,ACTCTCCG,-0.0225 ± 0.053

row,Sequence,PBM E-score of 8-mer
1,CGCTAAAC,0.187 ± 0.1
2,AGTAGGAG,-0.00869 ± 0.02
3,AGACACAT,0.229 ± 0.0028
4,ATCGTACC,-0.157 ± 0.03
5,AGCACCCG,0.257 ± 0.011
6,CTCACACA,0.438 ± 0.0081
7,ATACTTGC,0.0754 ± 0.026
8,TATGTTAA,0.0661 ± 0.067
9,CTGTGATA,0.23 ± 0.055
10,CGCTACCA,0.271 ± 0.0082
11,AACAGGTA,0.0912 ± 0.072
12,AGGGTGAG,0.216 ± 0.048
13,AACACTTG,0.3953 ± 0.0019
14,AACCTATG,-0.15 ± 0.014
15,ACACGTCT,0.342 ± 0.0038
16,ACTTCACG,0.312 ± 0.018
17,ACAGCTTC,0.208 ± 0.017
18,CCTCACCA,0.197 ± 0.025
19,CTAGGTGA,0.356 ± 0.026
20,GATCAATA,0.0446 ± 0.036
21,ACAGTTGA,0.2 ± 0.059
22,AACGTTTC,-0.191 ± 0.019
23,AACTTCAG,-0.23 ± 0.022
24,AAAAAAGT,-0.074 ± 0.11
25,CGCAGCAC,0.0169 ± 0.017
